In all, about 5,800 sequences were measured (“enrichment r”: median about 0.68, highest 2% from about 11 on). The sample as a whole holds a higher share of the highest values than the screen did.
T1: UNK ZnF1-6 (called full-length) (human, UniProt Q9C0B0 30-357)
T1 sequence: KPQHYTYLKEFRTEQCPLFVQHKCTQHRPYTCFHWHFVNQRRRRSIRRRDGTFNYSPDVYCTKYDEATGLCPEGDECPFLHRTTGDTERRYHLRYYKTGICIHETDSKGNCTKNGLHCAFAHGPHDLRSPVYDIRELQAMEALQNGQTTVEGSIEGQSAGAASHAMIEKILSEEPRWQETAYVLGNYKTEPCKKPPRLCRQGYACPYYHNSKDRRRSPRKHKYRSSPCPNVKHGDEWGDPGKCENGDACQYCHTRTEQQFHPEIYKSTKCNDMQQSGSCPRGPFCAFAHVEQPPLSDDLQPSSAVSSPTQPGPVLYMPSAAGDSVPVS

B1: chr11:118750849:118750950:-|3pUTR|ENSG00000110367|msi1|FALSE|unique (ssRNA)
RNA: GGGAGUUCUACAGUCCGACGAUCAUUCUAGAAAGUACUUUGGCCUCGUGCUGUAGAGAGCAGAUUUCUAUGGUACCCUGUGUUAGUAAAGGGGCCCAGAAAUCUGGGAUGUACUGUUUGCUGCCACACUGUCUCAUCUAGUACCAACAGAGGAUUGAGCAUCA
B2: ENSG00000198589:be:win_8001|CDS|ENSG00000198589|bound_else_gene|NA|bound_elsewhere_windowed (ssRNA)
RNA: GGGAGUUCUACAGUCCGACGAUCUGGAGAUAACCCAGGCAGUGAGACUGCUGCUCCUCGGGCCAUUUUGACCGGCCAUGACUAUGAGGUCACAUGUGCUGCGGUGUGUGCGGAGCUAGGCCUGGUGUUGAGUGGUUCACAAGACAACAGAGGAUUGAGCAUCA
B3: chr2:231108229:231108516:-|three_prime_utr|ENSG00000135914|control|control|control (ssRNA)
RNA: GGGAGUUCUACAGUCCGACGAUCAAGAAUAUCUAAUUUUCCUAAUUUGGACAAGAUUAUUCCAUGAGGAAAAUAAUUUUAUAUAGCUACAAAUGAAAACAAUCCAGCACUCUGGUUAAAUUUUAAGGUAUUCGAAUGAAAUAACAACAGAGGAUUGAGCAUCA
B4: chr5:113594843:113594944:+|3pUTR|ENSG00000047188|msi1|FALSE|bound_elsewhere (ssRNA)
RNA: GGGAGUUCUACAGUCCGACGAUCCAACAUAAAAUCUUGAGAACCUUCUACUUUCUCUGGGAAAGCAUUAUAUAGUGGUGCAUUAGUUUAGAAAGUCAGCUAUGAUUUUGCCUAUAGUUCUAGUUAUUAGCUUUGGGGUUUUCUCAACAGAGGAUUGAGCAUCA
B5: chr3:49657245:49657349:+|CDS|ENSG00000164061|unk|total|mutant (ssRNA)
RNA: GGGAGUUCUACAGUCCGACGAUCCAGCCGCCGUGGCAUCAAGAAGCGGCACUCCAUGCCACGCCUGCGGGAUGCCUGUGAGCCCGAGUCUGGGACUGAGCCCUGUGUGGUCAGGAGGAUUGCCGACAGCAGCGUGCAGACAGACAACAGAGGAUUGAGCAUCA
B6: chr1:193014253:193014354:-|3pUTR|ENSG00000116750|unk|total|mutant (ssRNA)
RNA: GGGAGUUCUACAGUCCGACGAUCUUAACCGGUAUAAGGAUUUUUCUUAUUAAUCUAAUAAAAUUCCUUAACCGGAAUUUCCACCGCUUAAGAGUGGUUUAUUUUAUCUGCAUCUUCUUUGGUGAUUGCAAAUCCCUUGUGAUACAACAGAGGAUUGAGCAUCA
B7: chr1:45660322:45660423:-|5pUTR|ENSG00000159592|unk|FALSE|unique (ssRNA)
RNA: GGGAGUUCUACAGUCCGACGAUCUCCCCUUCCCCCCUUCCCCUUUUCCCCUUUCCCCUUUUGGAAACGUGUCAGGAACCAAAUAGUUUAAGAUGAGCAGUUGAGGGGACUGAGAGAGUGAUCGACACAGAACCUGGCUUCUUCCAACAGAGGAUUGAGCAUCA
B8: ENSG00000070961:be:win_3901|3pUTR|ENSG00000070961|bound_else_gene|NA|bound_elsewhere_windowed (ssRNA)
RNA: GGGAGUUCUACAGUCCGACGAUCAAGUGACCUGUGGAUCAUCAGUAGUACCCAAGCAUGGUCCUGAACAGUGUAUUAGCAGAGCUUUAGUUUAUCUCAGUCCUGGAUGGGAGAGAGAGGGAGGAGUAAAACUGGGCAAGACAACAACAGAGGAUUGAGCAUCA
B9: chr11:95167508:95167609:-|3pUTR|ENSG00000149212|unk|FALSE|unique (ssRNA)
RNA: GGGAGUUCUACAGUCCGACGAUCAAUAAUGGAGACUGAAUGAGGCGGUUUGUAUUAAAUUAUAUGCCAUGAAGUGUUCAUUUUAGCUUUAACCUAAUUAUGACUGUACCACCAUGAAGUACAGAAUGAAAAAUUAUAUAUAUGCAACAGAGGAUUGAGCAUCA
B10: chr8:30843048:30843149:-|CDS|ENSG00000133863|unk|FALSE|unique (ssRNA)
RNA: GGGAGUUCUACAGUCCGACGAUCGGAUACUAUAAUUGCUUCCAGAAAGUCAGAUCAUCCAAUAAACGAAGCAACAAUUAGCAUAGAAAAUUCUAAAUUUAACAGUAAUUUGCUUGCACACCCAGAUAUUUGUUGUAUUAGUGACAACAGAGGAUUGAGCAUCA
B11: chr8:80500255:80500365:+|CDS|ENSG00000205189|unk|FALSE|unique (ssRNA)
RNA: GGGAGUUCUACAGUCCGACGAUCGAAAAACCAAACUACAAAAAGAUUUAUUUAUAAUAUUCCACCUAAUAAUGAAACGAAUUUAGAAGAUUGCUCAGUAAUGCAGCCACCUGUUGCCUAUCCAGAAGAAAAUACACUACUCAUCAACAGAGGAUUGAGCAUCA
B12: ENSG00000136451:be:win_3801|3pUTR|ENSG00000136451|bound_else_gene|NA|bound_elsewhere_windowed (ssRNA)
RNA: GGGAGUUCUACAGUCCGACGAUCACCCCUAAGCUAGAAUGUGGUUGUCAGAACCCUGAAAGUAUUAGUUCUAAAAAAAAAAAGAUAUAUACUAGAAGUAAUUGUUUUAUCAAUUCAUUGUAUAAUAAACAGGAGUGAGACUUCCAACAGAGGAUUGAGCAUCA
B13: chr2:42328916:42329027:+|CDS|ENSG00000143924|unk|total|mutant (ssRNA)
RNA: GGGAGUUCUACAGUCCGACGAUCAGAAGGAUCUGAUGGGACAGAUAUCAAUGCACUGGUGCGAUCCCACAACCGAAAGGUGACCGCUGUUGCCGAUGACUUUUGUAAAGUCCAUCUGUUUCAGUAUCCCUGCUCCAAAGCAAACAACAGAGGAUUGAGCAUCA
B14: chr6:52279506:52279615:-|CDS|ENSG00000112118|unk|total|mutant (ssRNA)
RNA: GGGAGUUCUACAGUCCGACGAUCUGAGUGUGGCAUUUUUAAGACAGGACGGAGAUCACUCUGUCCCUCUGUGUGCCUUUUUCCCGGAUGAGGAGAACAAUCCCCUUGAGACAGAAUAUGGCCUUUCUGUCUACAAGGAUCACCCAACAGAGGAUUGAGCAUCA

Target: T1, UNK ZnF1-6 (called full-length)
Test: nsRBNS (natural sequence RNA bind-n-seq); RBNS binding buffer (assumed for nsRBNS): 25 mM Tris pH 7.5, 150 mM KCl, 3 mM MgCl2, 0.01% Triton X-100, 500 ug/ml BSA, 20 U/ml SUPERase-In, 4 C; UNK is unkempt and MSI1 is Musashi-1; names of the RNAs are library labels; protein concentration not given here; high values mean tight binding

Row | Binder | binding signal [enrichment R]
1 | B1 | 0.975
2 | B2 | 0.695
3 | B3 | 1.88
4 | B4 | 5.33
5 | B5 | 0.785
6 | B6 | 0.372
7 | B7 | 0.765
8 | B8 | 1.72
9 | B9 | 8.52
10 | B10 | 14.2
11 | B11 | 9.28
12 | B12 | 2.41
13 | B13 | 0.381
14 | B14 | 0.393

Source: PMC12136788
